Test results taken from PubChem BioAssay (NCI).
About 83,000 compounds went through this panel and 20% of them were active in at least one assay; those are over-represented in the sample as a whole.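 The test compound was applied at a single concentration to cells in 96-well plates for 48 hours, and percent growth was recorded.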 Unmarked numbers belong to inactive results. The source made the active and inactive calls. Rule for the calls: active = growth percent below 10; inactive = the rest.

These compounds were tested on HL-60(TB) leukemia (assay: NCI-60 one-dose screen, 48 h (100 = growth as untreated, 0 = no growth, -100 = all killed)). Conditions: 10 µM unless noted.

| SMILES | growth |
| --- | --- |
| COC1=CC(c2ccc[nH]2)=N/C1=C\c1[nH]c(C)c(C(=O)CCC(=O)Oc2ccc3c(c2)CCC2C3CC[C@]3(C)C(=O)CC[C@@H]23)c1C (some centres not stated) | 79.8% |
| COc1cc(NC(=O)C2=C(C)NC(C)=C(C(=O)Nc3cc(OC)c(Cl)cc3OC)C2c2cccc([N+](=O)[O-])c2)c(OC)cc1Cl | 15.5% |
| COc1cc(C2=NN(C(C)=O)C(c3cccc(Nc4ccnc5cc(C(F)(F)F)ccc45)c3)C2)cc(OC)c1OC (configuration not stated) | 10.6% |
| Cc1cc(N(CCCNc2ccnc3cc(Cl)ccc23)Cc2ccco2)nc(Cl)n1 | 17.5% |
| C=CCNc1ccc2c3c(cccc13)C(=O)N(N1C(=O)c3cccc4cccc(c34)C1=O)C2=O | 102% |
| C=C1c2c(Cl)ccc(O)c2C(O)=C2C(=O)[C@]3(O)C(O)=C(C(N)=O)C(=O)[C@@H](N(C)C)[C@@H]3[C@@H](O)[C@H]12 | -24.8% (active) |
| C#CCOc1ccc(C2=NN(CC3CC3)C3N=C(Cl)c4ncn(CC5CC5)c4N23)cc1OCC#C (configuration not stated) | 99.1% |
| N#C/C(=C/C=C/c1ccccc1)S(=O)c1ccccc1 (configuration not stated) | -16.5% (active) |
| Cc1cccc(/C=N/n2c(-c3ccc(Cl)cc3)nc3c(Br)cc(Br)cc3c2=O)c1 | 70.8% |
| Nc1cc2nc3ccccc3sc-2cc1=O | 6.95% (active) |
| CCCCNC(=O)Oc1ccc(/C(=C(/C)Cc2ccc(OC)cc2)c2ccc(OCCN3CCCC3)cc2)cc1 | 43.9% |
| COc1cc(/C=N/NC(=O)c2ccc(C(F)(F)F)nc2Nc2cc(Cl)ccc2C)cc(OC)c1OC | 107% |
| O=c1[nH][nH]c(=O)c2cc([N+](=O)[O-])ccc12 | 96.2% |
| C=C1C(=O)OC2CC1C(OC(C)=O)C/C(C)=C/CC/C(C)=C\CCC2(C)O (configuration not stated) | -51.9% (active) |
| Clc1cc2c(nn1)Nc1ccccc1S2 | 102% |
| COc1cc(N=Nc2ccc(N)cc2)c(OC)cc1N=Nc1ccccc1.[Cl][Zn][Cl] | 73.5% |
| COc1ccc2c(c1)C(=O)c1c-2c(=O)n(CCCCCCC(=O)NO)c2ccccc12 | 12.7% |
| S=c1cnc2ccccc2[nH]1 | 86.4% |
| ClC1=C(Cl)C(Cl)=C(Cl)C1=Cc1ccccc1 | -8.87% (active) |

| SMILES | growth |
| --- | --- |
| S=c1nn[nH]n1C1CCCCC1 | 79.8% |
| COc1ccc(-c2cc(-c3ccc(OC)cc3)c3sc(=O)[nH]c3n2)cc1 | 84.7% |
| CC(=O)c1cnc2ccc(-c3cc(Cl)c(O)c(Cl)c3)nc2c1NC1CCC(CN(C)C)CC1 (configuration not stated) | -14.8% [2.5 µM] (active) |
| C=CC(=O)Nc1cccc(Oc2nccc(Nc3nnc(C4CC4)s3)n2)c1 | 78% |
| COc1cccc(NC(=O)c2sc3nc(C)c(C(O)c4ccccc4)cc3c2N)c1 (configuration not stated) | -52% (active) |
| Cc1ccc(-n2c(-c3ccccc3)c(-c3ccccc3)c3c(SCC(=O)n4[nH]c(N)cc4=O)ncnc32)cc1 | 102% |
| C/C(=C\C(=O)c1ccc(Cl)cc1)c1ccc(Cl)cc1 | 92.5% |
| N#Cc1c(-c2ccc(F)cc2)nc(N=Nc2c(O)[nH]c3ccccc23)nc1N1CCOCC1 | 101% |
| C[C@]12C[C@@H](c3ccoc3)OC(=O)[C@@H]1CC[C@]1(C)[C@@H]2CC[C@@H](O)[C@]1(C)O | 9.31% (active) |
| N=C(N)c1ccc(-c2ccc(-c3cccs3)s2)cc1 | -46.6% (active) |
| Cn1c(N)c(N=Nc2ccc(S(=O)(=O)Nc3nccs3)cc2)c(=O)n(C)c1=O | 94.6% |
| CN(C)CC1C(=O)O[C@H]2[C@H]1CC/C(COC(=O)NCc1ccc(Cn3c(=O)sn(CCCI)c3=O)cc1)=C\CC[C@@]1(C)O[C@@H]21 (some centres not stated) | -36.5% (active) |
| CCOC(=O)/C(=C/c1ccccc1)C(=O)c1ccccc1 | 34.5% |
| COc1cc(Nc2ncc3c(n2)-c2ccc(Cl)cc2C(c2c(F)cccc2OC)=NC3)ccc1C(=O)O | 45.4% |
| COc1ccc2c(c1)/C(=C/c1c(-c3cc(OC)c(OC)c(OC)c3)nc3sccn13)C(=O)N2 | 83.4% |
| Cc1ccccc1C(=O)c1ccccc1C(=O)O | 106% |
| COc1ccc(O)c(N=Nc2nccs2)c1 | -22.5% (active) |
| CC1(C)OC(=O)C(=Cc2cccc(Br)c2)C(=O)O1 | 83.4% |
